# Results: PubChem BioAssay (EPA / NIEHS)
# Calls of active or inactive are those of the source. Rule for the calls: active = hit-call score of the fitted dose curve at least 0.9, where 1 is the maximum; inactive = score below 0.9.
# Read-out: Epidermal growth factor receptor (EGFR), EGFR (gene 1956)
# Test: BSK_hDFCGF_EGFR: BioMAP Diversity Plus: hDFCGF Assay for Epidermal growth factor receptor (EGFR) Biomarker Activity (AID 2283057)
# Conditions: primary human foreskin fibroblasts; actives raise or lower the signal
# In short: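 Cell-based multiplexed assay in primary human foreskin fibroblasts. EGFR is read by ELISA 24 h after treatment and compared with DMSO controls.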
SMILES,outcome,AC50
O=C1O[C@H]([C@H](O)CO)C(O)=C1O,inactive,
CCCCc1nc2cccnc2n1Cc1ccc(-c2ccccc2-c2nnn[nH]2)cc1,inactive,
CCCCOC(=O)CCCCC(=O)OCCCC,inactive,
CC(C)NCC(O)c1ccc(O)c(O)c1 (stereo not drawn),inactive,
CCCCC(CC)CO (stereo not drawn),inactive,
O=C(N[C@@H](c1ccccc1)[C@@H]1CCCCN1)c1cccc(C(F)(F)F)c1Cl,inactive,
CCC(C)N(C)C(=O)c1cc2ccccc2c(-c2ccccc2Cl)n1 (stereo not drawn),inactive,
CCCCCCCCCCCCCCOS(=O)(=O)O,,12.2 µM (active)
CC(C)c1cccc(C(C)C)c1NC(=O)NS(=O)(=O)c1cc(C(C)(C)O)co1,inactive,
CCN(CC)CCOc1ccc(C(=C(Cl)c2ccccc2)c2ccccc2)cc1,inactive,
CCCCCCC(C=O)=Cc1ccccc1,inactive,
COC(=O)CCCC(=O)OC,inactive,
CN(C)C(=O)NC1(c2ccccc2)CCN(CC[C@@]2(c3ccc(F)c(F)c3)CN(C(=O)c3ccccc3)CCO2)CC1,inactive,
CC(=O)S[C@H](C(=O)N[C@H]1Cc2ccccc2[C@H]2CCC[C@@H](C(=O)O)N2C1=O)C(C)C,inactive,
Cc1c(C)c2c(c(C)c1O)CCC(C)(COc1ccc(CC3SC(=O)NC3=O)cc1)O2 (stereo not drawn),,8.04 µM (active)
CCCCC(CC)COP(=O)(OCC(CC)CCCC)OCC(CC)CCCC (stereo not drawn),inactive,
O=C(O)c1cccnc1,inactive,
O=C(O)CC(O)(CC(=O)O)C(=O)O,inactive,

# Read-out: Interleukin-8 (IL8), CXCL8 (gene 3576)
# Test: BSK_hDFCGF_IL8: BioMAP Diversity Plus: hDFCGF Assay for Interleukin-8 (IL8) Biomarker Activity (AID 2283058)
# Conditions: primary human foreskin fibroblasts; actives raise or lower the signal
# In short: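 Cells used are human skin primary fibroblasts. Chemical is added, cultures run 24 h, then IL-8 is quantified by ELISA, and gain or loss versus DMSO control is fitted in both directions.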
SMILES,outcome,AC50
Cc1ccc(-c2cc(C(F)(F)F)nn2-c2ccc(S(N)(=O)=O)cc2)cc1,inactive,
O=C1O[C@H]([C@H](O)CO)C(O)=C1O,inactive,
CCCCc1nc2cccnc2n1Cc1ccc(-c2ccccc2-c2nnn[nH]2)cc1,inactive,
CCCC(=O)O,inactive,
CCCCOC(=O)CCCCC(=O)OCCCC,inactive,
CC(C)NCC(O)c1ccc(O)c(O)c1 (stereo not drawn),inactive,
Cn1cnc2c1c(=O)[nH]c(=O)n2C,inactive,
O=C(Oc1ccccc1)c1cccc(C(=O)Oc2ccccc2)c1,inactive,
O=C(O)c1[nH]n(-c2ccc(S(=O)(=O)O)cc2)c(=O)c1N=Nc1ccc(S(=O)(=O)O)cc1,inactive,
CCCCC(CC)CO (stereo not drawn),inactive,
CCc1cc(C2=C(C(=O)O)N(c3ccccc3C(F)(F)F)S(=O)(=O)c3ccccc32)cc2c1OCO2,inactive,
O=C(N[C@@H](c1ccccc1)[C@@H]1CCCCN1)c1cccc(C(F)(F)F)c1Cl,inactive,
CCC(C)N(C)C(=O)c1cc2ccccc2c(-c2ccccc2Cl)n1 (stereo not drawn),inactive,
CCCCCCCCCCCCCCOS(=O)(=O)O,,12.4 µM (active)
CCCCCCCC(=O)OC,inactive,
CC(C)c1cccc(C(C)C)c1NC(=O)NS(=O)(=O)c1cc(C(C)(C)O)co1,inactive,
CCN(CC)CCOc1ccc(C(=C(Cl)c2ccccc2)c2ccccc2)cc1,,13 µM (active)
c1ccc2occc2c1,inactive,
CCCCCCC(C=O)=Cc1ccccc1,inactive,
COC(=O)CCC(=O)OC,inactive,
COC(=O)CCCC(=O)OC,inactive,
CN(C)C(=O)NC1(c2ccccc2)CCN(CC[C@@]2(c3ccc(F)c(F)c3)CN(C(=O)c3ccccc3)CCO2)CC1,inactive,
CC(=O)S[C@H](C(=O)N[C@H]1Cc2ccccc2[C@H]2CCC[C@@H](C(=O)O)N2C1=O)C(C)C,inactive,
CC(=O)OC1CC(C)OC(C)O1 (stereo not drawn),inactive,
O=C1CCCCC1,inactive,
Nc1nc(Cl)nc2c1ncn2[C@H]1C[C@H](O)[C@@H](CO)O1,inactive,
Cc1c(C)c2c(c(C)c1O)CCC(C)(COc1ccc(CC3SC(=O)NC3=O)cc1)O2 (stereo not drawn),,27.8 µM (active)
CCCCC(CC)COP(=O)(OCC(CC)CCCC)OCC(CC)CCCC (stereo not drawn),inactive,
O=C(O)c1cccnc1,inactive,
O=C(O)CC(O)(CC(=O)O)C(=O)O,inactive,
